High-throughput results deposited in PubChem BioAssay by several laboratories.
SENP6 inh = blocks the human protease SENP6 | Recombinant SENP6 catalytic domain, aminoluciferin luminescence | inhibition, % at 10 µM | actives 1.8% (n = 330,000) | AID 2599;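 active = inhibition above about 50% at the single tested dose, limit read from the data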
LGR2 antag = inhibitors of bursicon-induced Drosophila LGR2 receptor cAMP signaling; HEK293 LGR2, CRE-luciferase, bursicon-stimulated, 4 h; inhibition, % at 9.99 µM; actives 0.35% (n = 380,000); AID 720647;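 active = drop in luminescence signal, shown as inhibition above about 50% in the replicate tests, limit read from the data, passing the limit was not always enough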;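 also: agonist challenge used bursicon conditioned medium at about half maximal strength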
SENP8 block-1 = inhibitors of human SENP8 protease | Q96LD8 | actives 0.64% (n = 360,000) | recombinant SENP8, Nedd8 substrate fluorescence | inhibition, % at 20 µM; in the data active = inhibition mostly above about 40%, no sharp cut-off; inactive = mostly below about 27%
SENP8 block-2 = inhibitors of human SENP8 protease. AID 2540. actives 1.2% (n = 330,000). inhibition, % at 10 µM. purified SENP8, Z-RLRGG-aminoluciferin cleavage, luminescence. Q96LD8; in the data active = inhibition above about 50%
HSP90 inh = blocks HSP90-mediated luciferase refolding in reticulocyte lysate. Rabbit reticulocyte lysate, luciferase refolding luminescence, 3 h. inhibition, % at 5.6 µM. actives 0.91% (n = 290,000);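 active = inhibition above the screen-wide mean plus 3 SD, computed separately per campaign, cut at about 16% in these data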;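 also: inhibitors lower the luminescence because luciferase stays unfolded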
SENP7 block = blocks the human protease SENP7; Q9BQF6; recombinant SENP7, Z-RLRGG-aminoluciferin luminescence, 40 min; inhibition, % at 5 µM; actives 1.5% (n = 330,000); AID 434973;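 active = inhibition above about 50% at the single test dose, limit read from the data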
SENP8 conf = human SENP8 inhibition, confirmed | shares compounds with SENP7 block | Recombinant SENP8, Z-RLRGG-aminoluciferin luminescence, 60 min | inhibition, % at 12.5 µM | actives 40% (n = 6,200) | AID 488912;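 active = mean inhibition across replicates above about 50%, limit read from the data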
SENP6 conf = human SENP6 inhibition, confirmed; actives 58% (n = 6,200); shares compounds with SENP7 block; AID 488915; recombinant SENP6, Z-RLRGG-aminoluciferin luminescence; inhibition, % at 12.5 µM
SENP7 confirm = human SENP7 inhibition, confirmed; shares compounds with SENP7 block; recombinant SENP7, Z-RLRGG-aminoluciferin luminescence, 40 min; inhibition, % at 12.5 µM; actives 69% (n = 6,200)
Casp3 select = inhibits human caspase-3 in SENP selectivity test; purified caspase-3, Z-DEVD-aminoluciferin luminescence, 60 min; AID 488918; shares compounds with SENP7 block; inhibition, % at 12.5 µM; actives 60% (n = 6,200);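 active = mean inhibition above about 50%, limit read from the data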
Luc interf = luminescence interference (SENP counter-screen). shares compounds with SENP7 block. Pre-incubated SENP8/Z-RLRGG-aminoluciferin, luciferase luminescence interference. inhibition, % at 12.5 µM. actives 39% (n = 6,200);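 active = mean inhibition above about 50% when retested at one dose, limit read from the data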
Of the large screens only hits and unclear results are named; the others gave an inactive call (follow-up assays come after a bar, where shown). The list is not random: actives were taken first. Their share in the collection is about 2.3%.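 The calls were made as follows, unless noted: active = mean inhibition above about 50% in the one-dose retest (limit read from the data); inactive = the rest.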

O=C1c2ccccc2-c2nnc(-c3ccccc3)cc21	SENP6 inh 99, SENP8 block-2 96, SENP7 block 99 (no result: LGR2 antag) | SENP8 conf inactive | SENP6 conf inactive | SENP7 confirm inactive | Casp3 select inactive | Luc interf inactive
CCCc1ccc(OCc2ccc(C(=O)NN)o2)c(OC)c1	none
N/C(=N\OC(=O)c1cccc([N+](=O)[O-])c1)c1ccccn1	SENP6 inh 50.2, SENP7 block 61.0 | SENP8 conf inactive | SENP6 conf inactive | SENP7 confirm 75.0 | Casp3 select 79.8 | Luc interf inactive
O=C(Nc1nc2c(s1)CCCC2)c1ccc(Br)o1	SENP6 inh 91.2, SENP8 block-2 85.7, HSP90 inh 16.4, SENP7 block 87.7 | SENP8 conf 90.4 | SENP6 conf 90.6 | SENP7 confirm 99.1 | Casp3 select 90.9 | Luc interf 87.2
Cc1ccc(S(=O)(=O)N(C)C[C@H]2Oc3ccc(NC(=O)c4ccncc4)cc3C(=O)N([C@@H](C)CO)C[C@H]2C)cc1	none (no result: SENP6 inh, SENP8 block-1, SENP8 block-2, HSP90 inh, SENP7 block)
